Source: PubChem (National Center for Advancing Translational Sciences (NCATS))
Shown are actives, neighbours in structure and some others; about 13% of the full set was active somewhere.
Marburg entry inh: blocks Marburg virus binding to or entry into cells | Marburg virus pseudotyped entry inhibition, cell reporter | Potency, µM (titrated, usually from 37.8 µM), inactives show at the top dose activity change, negative = inhibition, usual class: inhibitors | hit rate 1.8% among 300,000 | AID 540276; calls by dose curve; tested in HEK293 cells; further: potency means the concentration at half of the fitted maximal effect; on the % scale 0 is the no-effect control and ±100 the full control effect
FMDV antiviral: antivirals against foot and mouth disease virus; AID 1159524; hit rate 1.2% among 410,000; FMDV antiviral cell-based qHTS; Potency, µM (series often up to 57.9 µM), for inactives: top-dose activity change, negative = inhibition, hits mostly inhibitors; calls by dose curve; tested in HEK293T cells; further: read-out not given here; potency means the concentration at half of the fitted maximal effect; on the % scale 0 is the no-effect control and ±100 the full control effect; nearly all actives have a fitted effect of over 45% in size
CHX counter: counter-screen hit for Shiga toxin inhibitors, cycloheximide. cell reporter, cycloheximide protein synthesis inhibition counterscreen. hit rate 12% among 300,000. max response, %; in the data active means max response mostly above about 13%, no sharp cut-off; inactive means mostly below about 14%; further: read at 38.3 µM for the half of the compounds with a filed dose; 0% is about no effect
Shiga inhibitor: inhibitors of Shiga toxin in Vero cells; hit rate 9.2% among 290,000; Vero cells, Shiga toxin protein synthesis inhibition reporter; inhibition, % at 38.7 µM; in the data active means inhibition mostly above about 28%, no sharp cut-off; inactive means mostly below about 43%; further: 0% is about no effect
LASV entry inh: inhibitors of Lassa virus binding or cell entry. hit rate 1.2% among 300,000. Lassa virus pseudotype entry inhibition, cell reporter. Potency, µM (titrated, usually from 37.9 µM), for inactives: at the highest dose activity change, negative = inhibition, actives largely listed as inhibitors; calls by dose curve; tested in HEK293 cells; further: potency means the concentration at half of the fitted maximal effect; on the % scale 0 is the no-effect control and ±100 the full control effect; nearly all actives have a fitted effect of over 50% in size
HCV inh: HCV inhibition; AID 651820; hit rate 3.4% among 340,000; Huh7.5.1 HCVcc-Cre infection, luciferase reporter, 44 h; Potency, µM (series often up to 41.8 µM), for inactives: at the highest dose activity change, negative = inhibition, hits mostly inhibitors; active means well fitted inhibition curve with a large enough effect; inconclusive means small, poorly fitted or top-dose-only effect, or another doubt; inactive means no such curve, though single readings can be large or run the other way; further: potency means the concentration at half of the fitted maximal effect; on the % scale 0 is the no-effect control and ±100 the full control effect
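Whole-lifecycle infectious HCVcc-Cre system; cells 1,000/well, compound then virus (~0.5 moi) added 4 h after plating, 44 h culture. Luciferase read 15 sec following 15 min substrate incubation, room temp.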
* marks the source's active call; other numbers are inactive results; [ ] = another dose, or the depositor's remark.

Screening CN(C(=O)CCl)C1CCCc2ccccc21 (stereo not given) returned FMDV antiviral 16µM*, CHX counter -4, Shiga inhibitor -4 and HCV inh inconclusive.
COc1ccc(N=Nc2ccc(O)c3ncccc23)cc1 was read as FMDV antiviral 2%, CHX counter 5, Shiga inhibitor 6 and HCV inh inconclusive.
For COc1cccc(C(=O)Nc2cc3c(cc2C(=O)c2ccc(C)cc2)OCCO3)c1 the results were Marburg entry inh inconclusive, FMDV antiviral -16% and LASV entry inh 14%[46.1 µM].
`Cc1nnc(SCC(=O)NC2CCCCCC2)n1C` gave FMDV antiviral 11%, CHX counter -1, Shiga inhibitor 5 and HCV inh -3%.
Screening COCCn1nnnc1C(c1ccccc1)N1CCN(C)CC1 (stereo not given) returned Marburg entry inh 4%, FMDV antiviral -1%, CHX counter -3, Shiga inhibitor -2, LASV entry inh 0% and HCV inh 13%.
Cc1ccccc1C(=O)N1CCc2cc(-c3nc(NC(=O)Cc4ccc5c(c4)OCO5)sc3C)ccc21 was read as Marburg entry inh 3%, FMDV antiviral inconclusive, CHX counter 24, Shiga inhibitor 12, LASV entry inh inconclusive and HCV inh 3.2µM*.
For O=C(Cc1ccccc1)Nn1c(-c2ccccc2)nc2ccccc2c1=O the results were Marburg entry inh 30%, FMDV antiviral -4%, CHX counter -2, Shiga inhibitor -6, LASV entry inh 0% and HCV inh 31%.
Screening CCOC(=O)c1cc(C)sc1NC(=O)CSc1nccn1C returned Marburg entry inh 28%, FMDV antiviral 0%, CHX counter 50*, Shiga inhibitor 111*, LASV entry inh -12% and HCV inh 13µM*.
COc1cc([N+](=O)[O-])cc(/C=N/NC(=O)CSc2nnc(-c3ccccc3)n2C)c1O was read as Marburg entry inh 23%[46.1 µM], FMDV antiviral 51%, CHX counter -3, Shiga inhibitor -3, LASV entry inh -5% and HCV inh inconclusive.
Cc1ccc(NC(=O)COC(=O)CSC(=S)N2CCOCC2)cc1 was read as Marburg entry inh 3%, FMDV antiviral 29%, CHX counter 27*, Shiga inhibitor 42, LASV entry inh 16% and HCV inh -6%.
Screening CN(C(=O)C1CCCO1)c1nnc(-c2ccccn2)s1 (stereo not given) returned Marburg entry inh 2%[46.1 µM], FMDV antiviral 46%, CHX counter 50*, Shiga inhibitor 47*, LASV entry inh inconclusive and HCV inh 25%.
`Cc1ccc(C(=O)/C=C/N(C)C)o1` gave Marburg entry inh 6%[46.1 µM], FMDV antiviral 5%, CHX counter 16, Shiga inhibitor 26, LASV entry inh -1%[46.1 µM] and HCV inh 8%.
For CCC(=O)N1CCCC(C(=O)c2ccc(-c3ccccc3)cc2)C1 (stereo not given) the results were Marburg entry inh -4%, FMDV antiviral -12%, CHX counter 13*, Shiga inhibitor 47, LASV entry inh 0% and HCV inh -21%.
For CCCCC(CC)CNC(=O)CN(C)S(=O)(=O)c1cccc2nsnc12 (stereo not given) the results were Marburg entry inh 8%, FMDV antiviral inconclusive, CHX counter 10, Shiga inhibitor 53*, LASV entry inh 4% and HCV inh -7%.
Screening NS(=O)(=O)c1ccc2nc(NC(=O)c3ccc(Br)o3)sc2c1 returned Marburg entry inh 8%, FMDV antiviral 52%, CHX counter 24*, Shiga inhibitor 50*, LASV entry inh 3% and HCV inh -3%.
`CC(=O)Oc1ccccc1C(=O)O` gave Marburg entry inh inconclusive, FMDV antiviral -17%, LASV entry inh inconclusive and HCV inh 18%.
COc1ccc(C2CC(c3ccccc3O)=NN2c2ccccc2)cc1 (stereo not given) was read as Marburg entry inh -7%[46.1 µM], FMDV antiviral -7%, LASV entry inh 5% and HCV inh -25%.
For O=C(N/N=C/c1c[nH]c2ccccc12)c1ccc(Cl)cc1 the results were Marburg entry inh inconclusive, FMDV antiviral 52%, CHX counter 34*, Shiga inhibitor 72*, LASV entry inh 8% and HCV inh inconclusive.
`O=S(=O)(N1CCOCC1)N1CCOCC1` gave Marburg entry inh 25%[46.1 µM], FMDV antiviral -7%, CHX counter -3, Shiga inhibitor -5, LASV entry inh -4%[46.1 µM] and HCV inh 17%.
`O=C1c2ccccc2C(=O)N1n1c(=O)[nH]c2ccccc2c1=O` gave Marburg entry inh 4%, FMDV antiviral -11%, CHX counter 2, Shiga inhibitor -8, LASV entry inh 6% and HCV inh 17%.
O=C(CCC1CCCN(C(=O)C2(c3ccccc3)CC2)C1)N1CCN(c2ccccn2)CC1 (stereo not given) was read as Marburg entry inh inconclusive, FMDV antiviral inconclusive, CHX counter 20*, Shiga inhibitor 42, LASV entry inh inconclusive and HCV inh inconclusive.
Screening COc1cccc(C2CC(c3c(-c4ccccc4)c4cc(Cl)ccc4[nH]c3=O)=NN2S(C)(=O)=O)c1OC (stereo not given) returned Marburg entry inh inconclusive, FMDV antiviral inconclusive, CHX counter 7, Shiga inhibitor 23, LASV entry inh inconclusive and HCV inh 11µM*.
`COc1ccc(-c2cc3nc(-c4ccccc4)cc(N4CCC(O)CC4)n3n2)cc1` gave Marburg entry inh inconclusive, FMDV antiviral inconclusive, CHX counter 3, Shiga inhibitor 12, LASV entry inh inconclusive and HCV inh inconclusive.
For O=C1CSc2nc3ccccc3n21 the results were Marburg entry inh 11%, FMDV antiviral 0%, CHX counter 21*, Shiga inhibitor 19, LASV entry inh -2% and HCV inh 9%.
Screening Cc1ccc(S(=O)(=O)N2CCCCC2)cc1NC(=O)CCOc1ccccc1 returned Marburg entry inh 0%, FMDV antiviral 0%, CHX counter 7, Shiga inhibitor -8, LASV entry inh -18% and HCV inh inconclusive.
`CC(=O)c1ccc(NC(=O)CSc2nccn2C)cc1` gave FMDV antiviral 51%, CHX counter 11*, Shiga inhibitor 66* and HCV inh 27%.
Screening CSc1nc(/C=C2\C=Nc3ccccc32)c(O)n1C returned Marburg entry inh inconclusive, FMDV antiviral 46%, CHX counter 17*, Shiga inhibitor 117*, LASV entry inh 9% and HCV inh inconclusive.
`COC(=O)c1ccc(/C=C/c2ccc3cccc(OC)c3n2)cc1` gave Marburg entry inh -29%, FMDV antiviral inconclusive, CHX counter -3, Shiga inhibitor -9, LASV entry inh -1% and HCV inh 8%.
